# According to the supplement of paper PMC8371130:
# Structures can show the parent of a compound that is named as a salt.
# System: HL-1
# Assay: relative cell viability (CellTiter-Glo) vs DMSO control (% of DMSO control); higher = more viable cells
# How it was run: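 Compounds at 40, 200, 1000 or 5000 nM in 0.01% DMSO were added to HL-1 mouse atrial cardiomyocytes plated at 1000 cells per well in 384-well plates. The next day, cells were exposed to 1% O2 for 48 h and then reoxygenated for 24 h, or left in normoxia for the same time. Viability was read with CellTiter-Glo luminescence and normalised to vehicle-treated controls.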
# [1] = oxygen condition: hypoxia 48 h (1% O2) + reoxygenation 24 h, 40 nM
# [2] = oxygen condition: hypoxia 48 h (1% O2) + reoxygenation 24 h, 200 nM
# [3] = oxygen condition: hypoxia 48 h (1% O2) + reoxygenation 24 h, 1000 nM
# [4] = oxygen condition: hypoxia 48 h (1% O2) + reoxygenation 24 h, 5000 nM
# [5] = oxygen condition: normoxia 72 h, 40 nM
# [6] = oxygen condition: normoxia 72 h, 200 nM
# [7] = oxygen condition: normoxia 72 h, 1000 nM
# [8] = oxygen condition: normoxia 72 h, 5000 nM
Structure (SMILES),relative cell viability [1],relative cell viability [2],relative cell viability [3],relative cell viability [4],relative cell viability [5],relative cell viability [6],relative cell viability [7],relative cell viability [8]
CCCCCCCCCCC[C@@H](C[C@@H]1OC(=O)[C@H]1CCCCCC)OC(=O)[C@H](CC(C)C)NC=O [Orlistat],104,115,94.9,107,108,112,102,103
CCOC(=O)c1c(C)n(C)c2ccc(O)cc12 [Mecarbinate],102,102,101,113,101,99.4,106,110
CCCCCN(C)CCC(O)(P(=O)(O)O)P(=O)(O)O [Ibandronate sodium],100,95.3,93.1,91,99.9,99.4,92.6,84.4
COc1ccc(C2C(=O)c3ccccc3C2=O)cc1 [Anisindione],99.6,102,105,118,102,78.2,114,120
COc1ccc(CN2CCN(C(c3ccc(F)cc3)c3ccc(F)cc3)CC2)c(OC)c1OC [Lomerizine HCl],96.9,105,108,106,68.3,102,106,108
C=C1/C(=C\C=C2/CCC[C@]3(C)[C@@H]([C@H](C)CCCC(C)(C)O)CC[C@@H]23)C[C@@H](O)C[C@@H]1O [Calcitriol],90.8,91.2,92.9,91,94.5,92.6,93.6,89.9
NC[C@H]1CC[C@H](C(=O)O)CC1 [Tranexamic acid],99.9,102,100,104,101,104,102,112
CCCN[C@H]1CCc2nc(N)sc2C1 [Pramipexole],103,103,101,108,98.2,98.9,107,108
CN1CCN(C2=Nc3cc(Cl)ccc3Nc3ccccc32)CC1 [Clozapine],105,104,105,99.9,96,108,113,102
Cc1onc(-c2ccccc2)c1C(=O)N[C@@H]1C(=O)N2[C@@H]1SC(C)(C)[C@@H]2C(=O)O [Oxacillin sodium monohydrate],104,107,96.5,110,103,101,110,109
CC1(C)[C@@H](OC(=O)CCC(=O)O)CC[C@]2(C)[C@H]3C(=O)C=C4[C@@H]5C[C@@](C)(C(=O)O)CC[C@]5(C)CC[C@@]4(C)[C@]3(C)CC[C@@H]12 [Carbenoxolone Sodium],94.3,103,100,108,93.6,102,102,107
Cc1ccc(C(=O)C(C)CN2CCCCC2)cc1 (stereo not given) [Tolperisone HCl],107,107,109,108,107,114,81.5,111
CC(=O)O[C@H]1CC[C@@]2(C)C(=CC[C@@H]3[C@@H]2CC[C@]2(C)C(c4cccnc4)=CC[C@@H]32)C1 [Abiraterone Acetate],104,103,101,117,97.2,99.2,102,115
CCCC(=O)Nc1ccc(OCC(O)CNC(C)C)c(C(C)=O)c1 (stereo not given) [Acebutolol HCl],102,108,107,114,104,107,106,116
CNC(=C[N+](=O)[O-])NCCSCc1csc(CN(C)C)n1 [Nizatidine],108,104,106,95.7,115,104,106,85
Clc1ccc(COC(Cn2ccnc2)c2ccc(Cl)cc2Cl)cc1 (stereo not given) [Econazole nitrate],102,104,106,108,110,105,102,105
NCCCC(O)(P(=O)(O)O)P(=O)(O)O [Alendronate],104,102,106,109,99.2,105,107,109
CSc1ccc2c(c1)N(CCC1CCCCN1C)c1ccccc1S2 (stereo not given) [Thioridazine HCl],101,108,101,107,98.9,101,98.7,108

Structure (SMILES),relative cell viability [1],relative cell viability [2],relative cell viability [3],relative cell viability [4],relative cell viability [5],relative cell viability [6],relative cell viability [7],relative cell viability [8]
CN1CCN(C2=Nc3ccccc3Oc3ccc(Cl)cc32)CC1 [Loxapine Succinate],100,103,105,116,103,111,102,125
Cc1ccc(NC(=O)c2ccc(CN3CCN(C)CC3)cc2)cc1Nc1nccc(-c2cccnc2)n1 [Imatinib],101,101,110,107,105,100,98.6,111
CCCCOc1ccc(OCCCN2CCOCC2)cc1 [Pramoxine HCl],106,110,110,118,110,107,97.5,119
O=C1O[C@H]([C@@H](O)CO)C([O-])=C1O.[Na+] [Sodium ascorbate],99.7,101,106,117,98.8,103,102,114
COCCOC(=O)C1=C(C)NC(C)=C(C(=O)OC(C)C)C1c1cccc([N+](=O)[O-])c1 (stereo not given) [Nimodipine],109,108,109,107,108,109,103,104
CC[C@H]1OC(=O)[C@H](C)[C@@H](O[C@H]2C[C@@](C)(OC)[C@@H](O)[C@H](C)O2)[C@H](C)[C@@H](O[C@@H]2O[C@H](C)C[C@H](N(C)C)[C@H]2O)[C@](C)(O)C[C@@H](C)CN(C)[C@H](C)[C@@H](O)[C@]1(C)O [Azithromycin],109,103,99.3,59.1,105,96.2,102,41.1
O=c1oc2c(O)c(O)cc3c(=O)oc4c(O)c(O)cc1c4c23 [Ellagic acid],113,104,114,124,101,113,118,119
O=C1C(O)=C([C@H]2CC[C@H](c3ccc(Cl)cc3)CC2)C(=O)c2ccccc21 [Atovaquone],98.8,103,113,112,98.2,104,98.5,115
N[C@@H](Cc1ccc(O)c(O)c1)C(=O)O [Levodopa],110,109,107,110,104,101,108,104
NCC(=O)CCC(=O)O [5-Aminolevulinic acid hydrochloride],101,104,105,110,99.8,102,100,113
COc1ccc(CC2c3cc(OC)c(OC)cc3CC[N+]2(C)CCC(=O)OCCCCCOC(=O)CC[N+]2(C)CCc3cc(OC)c(OC)cc3C2Cc2ccc(OC)c(OC)c2)cc1OC (stereo not given) [Atracurium besylate],104,96.7,91.2,23.1,101,93.3,95.7,18.9
O=C1c2c(O)ccc(O)c2C(=O)c2c(NCCNCCO)ccc(NCCNCCO)c21 [Mitoxantrone Hydrochloride],4.78,4.55,5.93,3.1,4.75,4.41,3.59,3.38
CCOc1ccccc1OC(c1ccccc1)C1CNCCO1 (stereo not given) [Reboxetine mesylate],105,102,105,122,115,99.7,108,119
NS(=O)(=O)c1cc2c(cc1Cl)N=CNS2(=O)=O [Chlorothiazide],117,112,113,111,109,104,103,110
COC(=O)C1=C(C)NC(C)=C(C(=O)OCC(C)C)C1c1ccccc1[N+](=O)[O-] (stereo not given) [Nisoldipine],106,104,107,110,99.2,110,116,111
CCN(CC)CC#CCOC(=O)C(O)(c1ccccc1)C1CCCCC1 (stereo not given) [Oxybutynin],97.2,99.9,101,102,109,103,104,101
O=c1[nH]cc(F)c(=O)[nH]1 [Adrucil],110,94.1,52.9,18.6,96.6,81.2,42.9,15.4
